Molecules are shown by their SMILES. Results filed as inconclusive are left out. Values without a mark were called inactive. Calls come from the whole dose curve; as a rule, active = well fitted cell-killing curve with a large enough effect; inconclusive = small, poorly fitted or top-dose-only effect, or effect the other way; inactive = flat fitted curve, though single readings scatter. *1 amine or outer side, *2 acyl side, *3 side chain or, on linkers, in order; H or OH if unused. Where a SMILES comes first, the peptide text is derived from it. [ ]: non-standard residue; d: D form. X4 = CC(C)=CCc1cc(C(O)C(N[*:1])C(=O)[*:2])ccc1O
% is set by controls: 0 for no effect and ±100 for the full control effect.

This assay concerns PA-1. The assay can be described thus: Primary qHTS to identify gynecologic anti-cancer compounds using libraries of approved drugs and bioactive compounds (AID 1345084). Note: nearly all actives have a fitted effect of over 55% in size. The note with it: Gynecologic cancer cell panel viability, ATPlite luminescence, 48 h; series mostly up to 57.5 µM; activity change, negative = cytotoxicity: at the top concentration. The method, boiled down: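 Luminescence from the ATPlite ATP-monitoring reagent indicates viable cell number; lower signal means cytotoxicity. Cells received compound 16 h after seeding and were exposed for 48 h across five concentrations.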
(Quantitative high-throughput screening tests each substance at several concentrations.)
In the case of `CN(C)CC1CCOC1(c1ccccc1)c1ccccc1` (configuration not stated), the “activity change, negative = cytotoxicity” value was 3.79% [at 25.3 µM].

Regarding `O=C(OC1C=C(CO)C2C(OC3OC(CO)C(O)C(O)C3O)OC=CC12)c1ccc(O)cc1` (configuration not stated), the “activity change, negative = cytotoxicity” value was -0.701% [at 25.3 µM].

With `CC1(C)CC[C@]2(C(=O)OC3OC(CO)C(O)C(O)C3O)CC[C@]3(C)C(=CCC4[C@@]5(C)CC[C@H](OC6OC(C(=O)O)C(O)C(OC7OC(CO)C(O)C(O)C7O)C6O)C(C)(C)C5CC[C@]43C)C2C1` (some centres not stated), the activity change, negative = cytotoxicity is 4.28% [at 11.6 µM].

Regarding `CC(C)=CCc1cc(C(O)C2NC(=O)CNC(=O)C(Cc3c[nH]c4ccccc34)NC(=O)C3CCCN3C(=O)CNC(=O)C(C(C)C)NC(=O)CNC2=O)ccc1O` (configuration not stated) (cyclo(G[X4]GVGPW); configuration not given here), the activity change, negative = cytotoxicity was -1.16% [at 11.6 µM].

Regarding `COc1ccc(CCO[C@@H]2CCCC[C@H]2N2CC[C@@H](O)C2)cc1OC`, the “activity change, negative = cytotoxicity” value was 5.95%.

Take `COC(=O)C1=CO[C@@H](O[C@@H]2O[C@H](CO)[C@@H](O)[C@H](O)[C@H]2O)[C@@H]2C(COC(C)=O)=C[C@H](O)[C@H]12`: the “activity change, negative = cytotoxicity” value was -9.31% [at 25.3 µM].

With `CC12CCC(OC3OC(CO)C(O)C(OC4OC(CO)C(O)C(O)C4O)C3O)CC1=CCC1C2CCC2(C)/C(=C3/COC(=O)C3)CCC12O` (configuration not stated), the “activity change, negative = cytotoxicity” value was 8.84% [at 25.3 µM].

For the molecule `C/C1=C\[C@H]2OC(=O)[C@@H](C)[C@@H]2CC/C(C(=O)O)=C/CC1`, the “activity change, negative = cytotoxicity” value was 1.4%.

Turning to `CC12CCC(OC3OC(CO)C(O)C(OC4OC(CO)C(O)C(O)C4O)C3O)CC1CCC1C2CCC2(C)/C(=C3/COC(=O)C3)CCC12O` (configuration not stated), the “activity change, negative = cytotoxicity” value was 0.31% [at 25.3 µM].

In the case of `CO/N=C(/C(=O)N[C@@H]1C(=O)N2C(C(=O)O)=C(Cn3ccc(=N)n3CCO)CS[C@H]12)c1csc(N)n1`, the “activity change, negative = cytotoxicity” value is 1.35%.

`CC(C)=CCC[C@](C)(O)[C@H]1CC[C@]2(C)[C@@H]1[C@H](O)CC1[C@@]3(C)CC[C@H](O)C(C)(C)[C@@H]3[C@@H](O[C@@H]3O[C@H](CO)[C@@H](O)[C@H](O)[C@H]3O[C@@H]3O[C@H](CO)[C@@H](O)[C@H](O)[C@H]3O)C[C@]12C` (some centres not stated): the “activity change, negative = cytotoxicity” value is 9.27% [at 25.3 µM].

As for `NC1(C(=O)NC(CCO)c2ccc(Cl)cc2)CCN(c2ncnc3[nH]ccc23)CC1` (configuration not stated), the “activity change, negative = cytotoxicity” value is -19.7%.

Consider `CC1(C)CCCC2(C)C(C(=O)O)=CCC12` (configuration not stated), for which the “activity change, negative = cytotoxicity” value is -1.24%.

With `CCC(C)/C=C(C)/C=C/c1cc2c(cn1)C(=O)C(C)(OC(C)=O)C(O)=C2Cl` (configuration not stated), the “activity change, negative = cytotoxicity” value was 3.2% [at 38.5 µM].

Turning to `O=S(=O)(Nc1ccccn1)c1ccc(N=Cc2c(O)[nH]c3ccc4ncsc4c23)cc1`, the activity change, negative = cytotoxicity is -2.66% [at 11.6 µM].

For the molecule `CC(O)/C=C/C1(O)C(C)C(O[C@@H]2O[C@H](CO)[C@@H](O)[C@H](O)[C@H]2O)C(O)CC1(C)C` (some centres not stated), the “activity change, negative = cytotoxicity” value was 20.8% [at 25.3 µM].

Take `COC(=O)C12CCC(C)C(C)C1C1=CCC3C4(C)CCC(OC(C)=O)C(C)(C)C4CCC3(C)C1(C)CC2` (configuration not stated): the “activity change, negative = cytotoxicity” value is -6.16% [at 25.3 µM].

In the case of `C=C1C(=O)O[C@H](CCC)[C@H]1C(=O)O`, the “activity change, negative = cytotoxicity” value was 2.98%.

Consider `CCOc1cc(CC(=O)NC(CC(C)C)c2ccccc2N2CCCCC2)ccc1C(=O)O` (configuration not stated), for which the “activity change, negative = cytotoxicity” value was -7.07%.

`COC1=CC(=O)CC(C)C12Oc1cc(OC)cc(O)c1C2=O` (configuration not stated): the “activity change, negative = cytotoxicity” value is -1.1%.

For `O=C1CCC(=O)N(O)CCCCCNC(=O)CCC(=O)N(O)CCOCCNC(=O)CCC(=O)N(O)CCCCCN1`, the “activity change, negative = cytotoxicity” value was -8.35% [at 25.3 µM].

On to `CCc1ccc(Cc2ccc3c(c2)[C@]2(OC3)O[C@H](CO)[C@@H](O)[C@H](O)[C@H]2O)cc1`, for which the “activity change, negative = cytotoxicity” value is -0.286%.

Regarding `C=C(C(=O)O)C1CCC2(C)CCC(O)C(=C)C2C1` (configuration not stated), the “activity change, negative = cytotoxicity” value is 13.4%.

Consider `C=C(C)C1CCC2(C(=O)O[C@@H]3O[C@H](CO[C@@H]4O[C@H](CO)[C@@H](O)[C@H](O)[C@H]4O)[C@@H](O)[C@H](O[C@@H]4O[C@@H](C)[C@H](O)[C@@H](O)[C@H]4O)[C@H]3O)CCC3(C(=O)O)C(CCC4C5(C)CCC(O)C(C)(C)C5CCC43C)C12` (some centres not stated), for which the activity change, negative = cytotoxicity was -1.76% [at 11.6 µM].

With `CC(NC(=O)C(O)C(C)C)C(=O)NC1C(=O)N(C)CCc2ccccc21` (configuration not stated), the “activity change, negative = cytotoxicity” value was -0.0041%.

Take `CNC(C)C(=O)NC(C(=O)N1CCCC1c1nc(C(=O)c2ccc(F)cc2)cs1)C1CCCCC1` (configuration not stated): the “activity change, negative = cytotoxicity” value was -7.83%.

`CC(=O)O[C@@H]1[C@H](O)[C@@H](O[C@@H]2O[C@@H](C)[C@H](O[C@@H]3OC[C@@H](O)[C@H](O[C@@H]4OC[C@@H](O)[C@H](O)[C@H]4O)[C@H]3O)[C@@H](O[C@@H]3O[C@H](CO)[C@@H](O)[C@H](O)[C@H]3O)[C@H]2O)[C@H](OC(=O)[C@]23CCC(C)(C)C[C@H]2C2=CCC4[C@@]5(C)CC[C@H](O[C@@H]6O[C@H](C(=O)O)[C@@H](O)[C@H](O[C@@H]7OC[C@@H](O)[C@H](O)[C@H]7O)[C@H]6O[C@@H]6O[C@H](CO)[C@H](O)[C@H](O)[C@H]6O)[C@@](C)(C=O)C5CC[C@@]4(C)[C@]2(C)CC3)O[C@@H]1C` (some centres not stated): the activity change, negative = cytotoxicity is -3.62% [at 6.55 µM].

(Values after PubChem BioAssay (NCATS).)
